# Assay results: PMC7862700, “An all-to-all approach to the identification of sequence-specific readers for epigenetic DNA modifications on cytosine”
# Molecular target: T1, ELK1 (Homo sapiens, UniProt P19419 1-428)
# T1 sequence: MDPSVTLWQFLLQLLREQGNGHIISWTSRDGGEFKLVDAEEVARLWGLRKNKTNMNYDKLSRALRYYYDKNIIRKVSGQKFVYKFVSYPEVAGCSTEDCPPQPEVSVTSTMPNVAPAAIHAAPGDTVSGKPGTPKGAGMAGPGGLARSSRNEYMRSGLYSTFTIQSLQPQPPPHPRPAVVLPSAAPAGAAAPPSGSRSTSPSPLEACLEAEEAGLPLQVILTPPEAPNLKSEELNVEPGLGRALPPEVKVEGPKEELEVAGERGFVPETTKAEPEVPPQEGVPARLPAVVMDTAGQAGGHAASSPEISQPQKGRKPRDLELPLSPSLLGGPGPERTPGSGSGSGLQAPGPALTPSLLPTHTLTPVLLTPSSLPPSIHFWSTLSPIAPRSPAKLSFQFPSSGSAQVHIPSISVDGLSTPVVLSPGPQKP
# Experiment: DAPPL (digital affinity profiling via proximity ligation, sequencing); 10 mM Tris-HCl pH 7.5, 50 mM NaCl, 1 mM DTT, 4% glycerol, room temperature, 30 min; GST-TFs on glutathione beads, 16-mer random dsDNA library, 0.1% formaldehyde crosslink after washing; high values mean tight binding
# Conditions: protein: recombinant; tags: N-terminal GST; dsDNA, one strand shown
# Summary of the method: (§1)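 Binding signal is each hexamer's read frequency for a factor divided by its frequency in the tag-only sample. The factors were GST-fused human transcription factors from yeast, captured on glutathione beads, DNA-barcoded and pooled with that sample. Pools were incubated with 200 nmole of a random double-stranded 16-mer DNA library in Tris/NaCl/DTT/glycerol buffer at room temperature for 30 min, then washed, crosslinked with 0.1% formaldehyde, proximity-ligated with BsaI/T4 ligase (1 h, 37 °C), PCR-amplified and sequenced on an Illumina NextSeq500.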
row,Sequence,binding signal
1,GCTAAG,"1.08 fold enrichment (6-mer frequency, TF over GST control)"
2,TGGATA,"1.05 fold enrichment (6-mer frequency, TF over GST control)"
3,ATAAGA,"1.12 fold enrichment (6-mer frequency, TF over GST control)"
4,CTAGAA,"1 fold enrichment (6-mer frequency, TF over GST control)"
5,TGAATC,"1.01 fold enrichment (6-mer frequency, TF over GST control)"
6,GATCTA,"1.12 fold enrichment (6-mer frequency, TF over GST control)"
7,CTTAAG,"1.11 fold enrichment (6-mer frequency, TF over GST control)"
8,TAAAGG,"1.03 fold enrichment (6-mer frequency, TF over GST control)"
9,AGTCTC,"1.02 fold enrichment (6-mer frequency, TF over GST control)"
10,TGATTA,"1.17 fold enrichment (6-mer frequency, TF over GST control)"
11,TAGATA,"1.03 fold enrichment (6-mer frequency, TF over GST control)"
12,CCCCAG,"1 fold enrichment (6-mer frequency, TF over GST control)"
13,TGATAG,"1.07 fold enrichment (6-mer frequency, TF over GST control)"
14,GCCCGA,"1.01 fold enrichment (6-mer frequency, TF over GST control)"
15,GTTCGC,"1.08 fold enrichment (6-mer frequency, TF over GST control)"
16,GGATCT,"1.07 fold enrichment (6-mer frequency, TF over GST control)"
17,TTAGAT,"1.16 fold enrichment (6-mer frequency, TF over GST control)"
18,TCAATC,"1.08 fold enrichment (6-mer frequency, TF over GST control)"
19,ATAAGT,"1.05 fold enrichment (6-mer frequency, TF over GST control)"
20,TTAAGA,"1.05 fold enrichment (6-mer frequency, TF over GST control)"
21,GCTGGT,"1.23 fold enrichment (6-mer frequency, TF over GST control)"
22,CGTTTA,"1.08 fold enrichment (6-mer frequency, TF over GST control)"
23,CGTCTG,"1.06 fold enrichment (6-mer frequency, TF over GST control)"
24,TAAGCA,"1.02 fold enrichment (6-mer frequency, TF over GST control)"

# Molecular target: T2, GABPA (Homo sapiens, UniProt Q06546 1-454)
# T2 sequence: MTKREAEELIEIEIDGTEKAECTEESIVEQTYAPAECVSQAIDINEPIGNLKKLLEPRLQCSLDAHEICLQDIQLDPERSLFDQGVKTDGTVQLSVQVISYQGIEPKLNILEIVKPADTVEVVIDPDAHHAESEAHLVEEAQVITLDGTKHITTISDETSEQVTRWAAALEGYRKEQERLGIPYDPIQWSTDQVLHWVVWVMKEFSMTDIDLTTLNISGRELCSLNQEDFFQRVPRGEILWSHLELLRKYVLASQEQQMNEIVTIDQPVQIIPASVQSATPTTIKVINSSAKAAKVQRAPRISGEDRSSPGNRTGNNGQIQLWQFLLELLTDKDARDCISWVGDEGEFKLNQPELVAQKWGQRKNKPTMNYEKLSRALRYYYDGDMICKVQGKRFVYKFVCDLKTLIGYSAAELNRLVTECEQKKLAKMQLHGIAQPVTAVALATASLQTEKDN
# Experiment: as above
# Conditions: protein: recombinant; tags: N-terminal GST; dsDNA, one strand shown
# Summary of the method: as §1
row,Sequence,binding signal
1,ACCTAG,"1.14 fold enrichment (6-mer frequency, TF over GST control)"
2,TGGATA,"1.1 fold enrichment (6-mer frequency, TF over GST control)"
3,ATAAGA,"1.08 fold enrichment (6-mer frequency, TF over GST control)"
4,CTAGAA,"1.05 fold enrichment (6-mer frequency, TF over GST control)"
5,TGAATC,"1.05 fold enrichment (6-mer frequency, TF over GST control)"
6,GCTAGT,"1.06 fold enrichment (6-mer frequency, TF over GST control)"
7,CTTAAG,"1.13 fold enrichment (6-mer frequency, TF over GST control)"
8,TAAAGG,"1.03 fold enrichment (6-mer frequency, TF over GST control)"
9,AGTCTC,"1.01 fold enrichment (6-mer frequency, TF over GST control)"
10,TGATTA,"1.1 fold enrichment (6-mer frequency, TF over GST control)"
11,TAGATA,"1.1 fold enrichment (6-mer frequency, TF over GST control)"
12,TGATAG,"1.03 fold enrichment (6-mer frequency, TF over GST control)"
13,GCCCGA,"1.02 fold enrichment (6-mer frequency, TF over GST control)"
14,GTTCGC,"1.03 fold enrichment (6-mer frequency, TF over GST control)"
15,GGATCT,"1.02 fold enrichment (6-mer frequency, TF over GST control)"
16,TTAGAT,"1.06 fold enrichment (6-mer frequency, TF over GST control)"
17,TTGCCA,"1.13 fold enrichment (6-mer frequency, TF over GST control)"
18,TCAATC,"1.13 fold enrichment (6-mer frequency, TF over GST control)"
19,ATAAGT,"1.07 fold enrichment (6-mer frequency, TF over GST control)"
20,TCTAGA,"1.02 fold enrichment (6-mer frequency, TF over GST control)"
21,CTAGCC,"1 fold enrichment (6-mer frequency, TF over GST control)"
22,TAGACT,"1.02 fold enrichment (6-mer frequency, TF over GST control)"
23,TTAAGA,"1.09 fold enrichment (6-mer frequency, TF over GST control)"
24,GCTGGT,"1.15 fold enrichment (6-mer frequency, TF over GST control)"
25,CGTTTA,"1.13 fold enrichment (6-mer frequency, TF over GST control)"
26,GATCAA,"1.16 fold enrichment (6-mer frequency, TF over GST control)"
27,CGTCTG,"1.06 fold enrichment (6-mer frequency, TF over GST control)"
28,TAAGCA,"1.08 fold enrichment (6-mer frequency, TF over GST control)"
29,CATGCG,"1.06 fold enrichment (6-mer frequency, TF over GST control)"

# Molecular target: T3, ERG (Homo sapiens, UniProt P11308 1-479)
# T3 sequence: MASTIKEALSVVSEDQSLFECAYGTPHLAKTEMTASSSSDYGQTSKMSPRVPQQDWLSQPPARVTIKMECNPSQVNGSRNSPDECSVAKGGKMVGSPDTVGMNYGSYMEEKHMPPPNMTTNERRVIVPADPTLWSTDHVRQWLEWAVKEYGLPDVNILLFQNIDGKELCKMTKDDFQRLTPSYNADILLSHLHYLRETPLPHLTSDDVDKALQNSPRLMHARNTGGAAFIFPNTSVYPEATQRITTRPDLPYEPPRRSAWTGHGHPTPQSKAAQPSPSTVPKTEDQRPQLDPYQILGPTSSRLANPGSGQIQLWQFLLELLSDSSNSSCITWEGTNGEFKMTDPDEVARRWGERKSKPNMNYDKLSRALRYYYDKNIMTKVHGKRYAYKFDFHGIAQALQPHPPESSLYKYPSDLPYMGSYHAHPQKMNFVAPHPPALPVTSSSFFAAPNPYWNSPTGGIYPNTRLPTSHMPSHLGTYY
# Experiment: as above
# Conditions: protein: recombinant; tags: N-terminal GST; dsDNA, one strand shown
# Summary of the method: as §1
row,Sequence,binding signal
1,GCTAAG,"1.01 fold enrichment (6-mer frequency, TF over GST control)"
2,TGGATA,"1.08 fold enrichment (6-mer frequency, TF over GST control)"
3,ATAAGA,"1.11 fold enrichment (6-mer frequency, TF over GST control)"
4,CTAGAA,"1.05 fold enrichment (6-mer frequency, TF over GST control)"
5,CTTAAG,"1.09 fold enrichment (6-mer frequency, TF over GST control)"
6,TAAAGG,"1.03 fold enrichment (6-mer frequency, TF over GST control)"
7,AGTCTC,"1.06 fold enrichment (6-mer frequency, TF over GST control)"
8,TGATTA,"1.02 fold enrichment (6-mer frequency, TF over GST control)"
9,TCGAGC,"1.03 fold enrichment (6-mer frequency, TF over GST control)"
10,CCCCAG,"1.05 fold enrichment (6-mer frequency, TF over GST control)"
11,GCCCGA,"1.01 fold enrichment (6-mer frequency, TF over GST control)"
12,GTTCGC,"1.04 fold enrichment (6-mer frequency, TF over GST control)"
13,GGATCT,"1.01 fold enrichment (6-mer frequency, TF over GST control)"
14,TTAGAT,"1.04 fold enrichment (6-mer frequency, TF over GST control)"
15,TTGCCA,"1.08 fold enrichment (6-mer frequency, TF over GST control)"
16,TCAATC,"1.04 fold enrichment (6-mer frequency, TF over GST control)"
17,TCTAGA,"1 fold enrichment (6-mer frequency, TF over GST control)"
18,CTAGCC,"1.01 fold enrichment (6-mer frequency, TF over GST control)"
19,TAGACT,"1.05 fold enrichment (6-mer frequency, TF over GST control)"
20,GCTGGT,"1.28 fold enrichment (6-mer frequency, TF over GST control)"
21,CGTTTA,"1.05 fold enrichment (6-mer frequency, TF over GST control)"
22,CGTCTG,"1.11 fold enrichment (6-mer frequency, TF over GST control)"
23,TAAGCA,"1.01 fold enrichment (6-mer frequency, TF over GST control)"
24,CATGCG,"1.03 fold enrichment (6-mer frequency, TF over GST control)"

# Molecular target: ELF1 (Homo sapiens, UniProt P32519 1-619)
# Sequence (P32519 whole entry): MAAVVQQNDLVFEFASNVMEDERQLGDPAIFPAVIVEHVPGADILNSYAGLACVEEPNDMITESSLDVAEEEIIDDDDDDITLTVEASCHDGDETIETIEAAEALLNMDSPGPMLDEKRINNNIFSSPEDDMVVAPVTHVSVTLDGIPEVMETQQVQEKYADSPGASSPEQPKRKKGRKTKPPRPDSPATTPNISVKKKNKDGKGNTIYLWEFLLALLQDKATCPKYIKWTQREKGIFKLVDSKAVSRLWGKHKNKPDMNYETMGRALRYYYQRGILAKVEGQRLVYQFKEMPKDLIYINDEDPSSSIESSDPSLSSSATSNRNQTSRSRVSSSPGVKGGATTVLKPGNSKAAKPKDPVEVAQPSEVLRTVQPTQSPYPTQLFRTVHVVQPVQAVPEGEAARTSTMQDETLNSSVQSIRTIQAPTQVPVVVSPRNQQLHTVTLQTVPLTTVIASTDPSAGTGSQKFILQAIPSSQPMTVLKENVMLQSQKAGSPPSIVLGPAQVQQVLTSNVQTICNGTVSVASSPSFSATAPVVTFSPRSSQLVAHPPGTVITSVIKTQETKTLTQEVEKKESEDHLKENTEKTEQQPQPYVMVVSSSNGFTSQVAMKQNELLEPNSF
# Experiment: as above
# Conditions: protein: recombinant; tags: N-terminal GST; dsDNA, one strand shown
# Summary of the method: as §1
row,Sequence,binding signal
1,ACCTAG,"1.06 fold enrichment (6-mer frequency, TF over GST control)"
2,GATTTA,"1 fold enrichment (6-mer frequency, TF over GST control)"
3,ATAAGA,"1.04 fold enrichment (6-mer frequency, TF over GST control)"
4,CTAGAA,"1.04 fold enrichment (6-mer frequency, TF over GST control)"
5,TGAATC,"1 fold enrichment (6-mer frequency, TF over GST control)"
6,GATCTA,"1.03 fold enrichment (6-mer frequency, TF over GST control)"
7,GCTAGT,"1.16 fold enrichment (6-mer frequency, TF over GST control)"
8,AGCTAG,"1.06 fold enrichment (6-mer frequency, TF over GST control)"
9,CTTAAG,"1.09 fold enrichment (6-mer frequency, TF over GST control)"
10,TAAAGG,"1.08 fold enrichment (6-mer frequency, TF over GST control)"
11,AGTCTC,"1.05 fold enrichment (6-mer frequency, TF over GST control)"
12,TGATTA,"1.09 fold enrichment (6-mer frequency, TF over GST control)"
13,TAGATA,"1.06 fold enrichment (6-mer frequency, TF over GST control)"
14,CCCCAG,"1.04 fold enrichment (6-mer frequency, TF over GST control)"
15,TGATAG,"1.09 fold enrichment (6-mer frequency, TF over GST control)"
16,GCCCGA,"1.14 fold enrichment (6-mer frequency, TF over GST control)"

row,Sequence,binding signal
1,GTTCGC,"1.02 fold enrichment (6-mer frequency, TF over GST control)"
2,TTAGAT,"1.03 fold enrichment (6-mer frequency, TF over GST control)"
3,TTGCCA,"1.03 fold enrichment (6-mer frequency, TF over GST control)"
4,TCAATC,"1.07 fold enrichment (6-mer frequency, TF over GST control)"
5,ATAAGT,"1.08 fold enrichment (6-mer frequency, TF over GST control)"
6,TCTAGA,"1 fold enrichment (6-mer frequency, TF over GST control)"
7,CTAGCC,"1.07 fold enrichment (6-mer frequency, TF over GST control)"
8,TAGACT,"1.09 fold enrichment (6-mer frequency, TF over GST control)"
9,TTAAGA,"1.05 fold enrichment (6-mer frequency, TF over GST control)"
10,GCTGGT,"1.04 fold enrichment (6-mer frequency, TF over GST control)"
11,CGTTTA,"1.06 fold enrichment (6-mer frequency, TF over GST control)"
12,GATCAA,"1.04 fold enrichment (6-mer frequency, TF over GST control)"
13,CGTCTG,"1.11 fold enrichment (6-mer frequency, TF over GST control)"
14,TAAGCA,"1.07 fold enrichment (6-mer frequency, TF over GST control)"
15,CATGCG,"1.07 fold enrichment (6-mer frequency, TF over GST control)"
